CF NFkB block: blocks PAF-induced NF-kB reporter in cystic fibrosis cells. hit rate 0.86% among 360,000. KKLEB NF-kB-GFP reporter, GFP fluorescence overnight. inhibition, % at 5 µM;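 active means at least 50% inhibition at 5 µM, scaled per plate between neutral and stimulator controls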;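 further: PAF is a Pseudomonas aeruginosa culture filtrate used as stimulus; plate controls were PAF-stimulated DMSO wells for no effect and unstimulated DMSO wells for full effect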
TROY signal inh: inhibitors of TROY-dependent NF-kB signaling. Q293 LMP1-TROYcd NF-kB luciferase reporter, 4 h. inhibition, % at 10 µM. hit rate 0.98% among 360,000. AID 1347056;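 active means compounds whose plate-normalised and pattern-corrected inhibition of the luciferase reporter signal at the single screening dose is 50% or more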
KKLEB cytotox: reduces viability of KKLEB cystic fibrosis airway cells; KKLEB CF airway cells viability, ATPlite luminescence, overnight; stronger effect = lower value; cells stimulated with P. aeruginosa culture filtrate; activity change (cytotoxicity), % at 5 µM; hit rate 0.36% among 360,000; AID 602141;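 active means corrected activity change at or below -50% at 5 µM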
HIF-2a inh: blocks HIF-2a reporter activity; 786-0 RCC cells HIF-2a reporter, luciferase luminescence, overnight; inhibition, % at 18.8 µM; hit rate 0.72% among 360,000; AID 624352;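 active means inhibition of the luminescence signal of 40% or more relative to plate controls, in a single-dose primary screen at 18.75 µM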
Peg3 promoter: Peg3 promoter activity inhibition; HeLa PEG-Prom luciferase reporter, luminescence, overnight; inhibition, % at 20 µM; hit rate 1.7% among 360,000; AID 588405;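 active means inhibition of at least 50% at 20 µM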
TWEAK Fn14 block: inhibitors of TWEAK-Fn14 interaction signaling; TWEAK-stimulated Fn14 reporter cells, luciferase luminescence, 8 h; inhibition, % at 10 µM; hit rate 2% among 360,000; AID 1159606; in the data active means inhibition above about 50%
Mdm2-MdmX confirm: Mdm2/MdmX (human) interaction inhibition, confirmed; shares compounds with HIF-2a inh; SaOS-2 split-luciferase Mdm2/MdmX complementation, luminescence; inhibition, % at 8 µM; hit rate 99% among 740; AID 504601;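 active means mean inhibition of the luminescence signal across two replicates at or above 26 percent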
HIF-2a inh conf: confirmation of HIF-2a inhibitors | shares compounds with HIF-2a inh | 786-0 RCC cells, HIF-2a luciferase reporter luminescence, overnight | inhibition, % at 18.8 µM | hit rate 56% among 1,800 | AID 651580;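 active means mean inhibition across four replicates of at least 40 percent at the single tested concentration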
HIF-1a cs: counter-screen for HIF-2a inhibitors: HIF-1a inhibition in MiaPaCa-2 cells. inhibition, % at 18.8 µM. hit rate 72% among 1,800. shares compounds with HIF-2a inh. MiaPaCa-2 HIF-1a luciferase reporter, desferoxamine, overnight;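 active means mean inhibition of the reporter signal across four replicates at the single tested dose of 50% or more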
The depositor's hits bear a star; . = no result given. Shown are actives, neighbours in structure and some others; about 4% of the full set was active somewhere.

SMILES | CF NFkB block | TROY signal inh | KKLEB cytotox | HIF-2a inh | Peg3 promoter | TWEAK Fn14 block | HIF-2a inh conf | HIF-1a cs | others
CC1=CC2OC3CC4OC(=O)C=CC=CC(=O)OCCC(C)C(O)C(=O)OCC2(CC1O)C4(C)C31CO1 (stereo not given) | 83.9* | 84.4* | -44.0 | 75.4* | 100.7* | 96.0* | 72.1* | 103.0*
C[C@@H]1O[C@@H](O[C@@H]2C=C3CC[C@@H]4C(CC[C@]5(C)[C@@H](c6ccc(=O)oc6)CC[C@]45O)[C@@]3(C)CC2)[C@H](O)[C@H](O)[C@H]1O (stereo not given in full) | 89.3* | 50.9* | -76.2* | 85.9* | 107.0* | 85.9* | 46.4* | 104.6*
CCOC(=O)[C@]12Cc3cc(C)ccc3[C@H]1N(C1CCCCC1)C(=O)c1ccccc12 | . | 43.9 | . | 87.6* | . | 68.6* | 96.7* | 105.8*
O=C1NCN(c2ccccc2)C12CCN(C(c1ccccc1)c1nnnn1-c1ccc3c(c1)OCCO3)CC2 (stereo not given) | -16.4 | -2.2 | -9.5 | -12.3 | 25.2 | 19.0 | . | .
Nc1c(C(=O)NCC2CCCO2)c2nc3ccccc3nc2n1Cc1ccco1 (stereo not given) | 1.3 | 6.3 | -4.9 | 27.1 | 28.9 | 17.7 | . | .
COc1ccc(CN2Cc3cnnn3-c3ccccc3C2C#N)cc1 (stereo not given) | 7.0 | 46.3 | -2.9 | 89.6* | 92.6* | 74.2* | 96.0* | 105.0*
O=C(c1ccccc1)C(CN1CCCC1)c1ccccc1 (stereo not given) | 68.5* | 10.5 | -50.0 | 89.0* | 104.5* | 71.2* | 30.9 | 78.8*
CC1=CC2OC3CC4OC(=O)C=CC=CC(C(C)O)OCC(O)C5(C)OC5C(=O)OCC2(CC1O)C4(C)C31CO1 (stereo not given) | 95.8* | 83.0* | -47.9 | 77.9* | 101.7* | 98.6* | 66.3* | 105.7*
CCCCCCCCCCCCCCCC[N+](C)(C)C | 74.8* | 25.0 | 29.9 | 55.8* | 95.3* | -20.5 | 42.3* | 79.2*
O=C1NCN(c2ccccc2)C12CCN(C(c1cc3ccccc3o1)c1nnnn1C1CCCC1)CC2 (stereo not given) | 5.6 | -12.6 | -16.4 | -55.9 | 31.8 | 19.1 | . | .
CCCCCCCCCCOC(=O)CCN1CC1 | 18.5 | 6.5 | -4.0 | -0.6 | 7.5 | -16.3 | . | .
COC(=O)C12OCC34C(CC5C(C)=C(O)C(=O)CC5(C)C3C(O)C1O)OC(=O)C(OC(=O)/C=C(\C)C(C)C)C24 (stereo not given) | 96.5* | 84.7* | -51.8* | 75.2* | 102.7* | 94.8* | 68.9* | 105.7*
Cc1ccccc1C1=NCC(=O)N(CC(=O)NCc2ccco2)c2sc3c(c21)CCCC3 | -20.6 | 6.3 | 18.0 | 14.0 | 24.2 | 3.7 | . | .
Cn1nc(N)c2c1N=P(N1CCOCC1)(N1CCOCC1)N=C2c1ccccc1 | -1.3 | 11.0 | 7.5 | 12.5 | 10.2 | 11.7 | . | .
N[C@@H](Cc1c[nH]c2ccccc12)c1nnc(SCc2ccccc2F)o1 | 4.8 | 11.6 | 1.1 | -10.7 | 0.0 | 5.3 | . | .
COC(=O)C(Cc1ccc(N(CCCl)CCCl)cc1)N=Cc1ccccc1O (stereo not given) | 75.2* | 32.7 | -48.5 | 72.0* | 97.0* | 35.3 | -4.6 | 100.3* | Mdm2-MdmX confirm=102.7*
CCOC(=O)CCCCCNC(=O)c1c(O)[nH]c(=O)[nH]c1=O | -19.8 | -2.0 | 4.6 | -0.3 | 3.0 | -4.7 | . | .
O=C1NC(=O)N(c2cccc(Cl)c2)C(=O)/C1=C\c1ccc(Sc2nc3ccccc3[nH]2)o1 | -18.5 | -21.3 | 12.3 | 15.8 | 6.7 | 4.0 | . | .
CC1CCC(C(C)C)C(OC(=O)Cn2c(COc3ccccc3)[n+](C)c3ccccc32)C1 (stereo not given) | 73.6* | 43.9 | -72.5* | -10.4 | 94.5* | 46.5 | . | . | Mdm2-MdmX confirm=102.2*
Oc1ccc(-[n+]2c(-c3ccccc3)cc(-c3ccccc3)cc2-c2ccccc2)cc1 | 39.5 | 62.1* | -14.9 | -21.7 | 86.0* | 87.2* | . | . | Mdm2-MdmX confirm=101.7*

Source: PubChem BioAssay (Sanford-Burnham Center for Chemical Genomics)
